Screening data as filed in PubChem BioAssay.
Casp7 inh: qHTS Assay for Allosteric/Competitive Inhibitors of Caspase-7 | P55210 | recombinant caspase-7, Ac-DEVD-AFC fluorescence rate | Potency, µM (series often up to 57.5 µM), without a hit: at the top dose activity change, negative = inhibition, actives largely listed as inhibitors | 75,000 tested, 0.02% active | AID 889, 2007; active means well fitted inhibition curve with a large enough effect in the main read-out, with a control signal flat, not every such curve was filed as active; inconclusive means small, poorly fitted or top-dose-only effect, or a change in a side signal; further: % of control where 0% means no effect
Target sequence (P55210 24-198 limits assumed): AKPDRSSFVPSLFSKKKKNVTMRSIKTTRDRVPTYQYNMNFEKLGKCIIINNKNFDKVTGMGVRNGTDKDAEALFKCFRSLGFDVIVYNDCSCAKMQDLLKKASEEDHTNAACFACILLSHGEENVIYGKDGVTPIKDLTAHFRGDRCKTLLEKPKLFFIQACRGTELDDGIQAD
Target sequence (P55210 207-303 limits assumed): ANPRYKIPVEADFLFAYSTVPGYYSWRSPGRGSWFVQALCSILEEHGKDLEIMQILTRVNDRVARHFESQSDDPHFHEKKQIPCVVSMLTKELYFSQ
15-hLO inh: qHTS Assay for Inhibitors of 15-hLO (15-human lipoxygenase); Polyunsaturated fatty acid lipoxygenase ALOX15 (Homo sapiens), P16050; purified 15hLO-1, xylenol orange hydroperoxide absorbance; Potency, µM (highest dose often 57.1 µM), inactives show at the highest dose activity change, negative = inhibition, usual class: inhibitors; 74,000 tested, 1.4% active; further: on the % scale 0 is the no-effect control and ±100 the full control effect; nearly all actives have a fitted effect of over 55% in size
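Inhibition is scored from a chromogenic endpoint. After 15 min enzyme-compound contact, arachidonic acid (50 uM final) reacts 6 min with 40 nM 15hLO-1 at room temperature, then Fe-XO reagent is added for 30 min and absorbance ratio recorded.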
HEK293 cAMP cs: qHTS Assay for Agonists of the Thyroid Stimulating Hormone Receptor: Activators of Intracellular cAMP Concentrations in Parental HEK 293; 73,000 tested, 2.5% active; AID 938, 2007; parental HEK293 CNG cAMP sensor, membrane potential fluorescence; Potency, µM (doses to about 57.1 µM), without a hit: top-dose activation, usual class: activators; further: % of control where 0% means no effect; nearly all actives have a fitted effect of over 55% in size
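Parental HEK 293 cells stably expressing a modified CNG channel (no TSHR) report cAMP rise as membrane depolarization. Membrane potential dye with 100 uM RO 20-1724 was loaded for 60 min at room temperature, then compound added for 30 min; fluorescence read at 590 nm.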
TSHR ag: qHTS Assay for Agonists of the Thyroid Stimulating Hormone Receptor | HEK293-CNG-TSHR cells (CNG channel as cAMP sensor), membrane potential dye, cAMP | Potency, µM (top dose mostly 57.1 µM), for the others: top-dose activation, actives largely listed as activators | 73,000 tested, 0.48% active | Thyrotropin receptor (Homo sapiens), P16473 | AID 926, 2007; active means well fitted activation curve with a large enough effect in the main read-out, with a control signal flat, not every such curve was filed as active; inconclusive means small, poorly fitted or top-dose-only effect, or a change in a side signal; inactive means no such curve, though single readings can be large or run the other way; % of control where 0% means no effect;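 further: the control signal comes from parental cells without the receptor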
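HEK 293 cells stably expressing TSHR and a cAMP-gated CNG channel; parental CNG-only cells as counterscreen. Cells preloaded 60 min with membrane potential dye plus 100 uM RO 20-1724, then compound 30 min; fluorescence read at 590 nm.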
15-hLO-2 inh: qHTS Assay for Inhibitors of 15-hLO-2 (15-human lipoxygenase 2) | Polyunsaturated fatty acid lipoxygenase ALOX15B (Homo sapiens), O15296 | purified 15hLO-2, xylenol orange hydroperoxide absorbance | Potency, µM (titrated, usually from 57.1 µM), for the others: at the highest dose activity change, negative = inhibition, actives largely listed as inhibitors | 110,000 tested, 0.56% active | AID 881, 2007; further: on the % scale 0 is the no-effect control and ±100 the full control effect; nearly all actives have a fitted effect of over 60% in size
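Purified human 15hLO-2 (50 nM final) preincubated with compounds 15 min at room temperature in 25 mM Hepes pH 7.5, 0.01% Triton X-100, then 45 uM arachidonic acid added for 90 min; hydroperoxide detected via ferrous/xylenol orange, 573/405 nm absorbance ratio.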
Caspase-1 inhib: qHTS Assay for Allosteric/Competitive Inhibitors of Caspase-1 | P29466 | Caspase-1 enzyme, Ac-WEHD-AFC fluorogenic rate | Potency, µM (titrated, usually from 57.5 µM), without a hit: at the highest dose activity change, negative = inhibition, usual class: inhibitors | 75,000 tested, 0.03% active;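 further: plate controls were vehicle for no effect and no substrate for full effect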
Target sequence (P29466 120-297 limits assumed): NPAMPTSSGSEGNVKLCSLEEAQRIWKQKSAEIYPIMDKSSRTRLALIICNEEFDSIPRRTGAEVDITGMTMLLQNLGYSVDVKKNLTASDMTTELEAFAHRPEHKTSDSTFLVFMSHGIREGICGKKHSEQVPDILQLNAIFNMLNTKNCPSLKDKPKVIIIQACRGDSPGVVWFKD
Target sequence (P29466 317-404 limits assumed): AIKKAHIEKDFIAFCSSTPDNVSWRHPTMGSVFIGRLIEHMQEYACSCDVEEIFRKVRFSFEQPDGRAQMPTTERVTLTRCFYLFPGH
The depositor's hits bear a star; ? = inconclusive; . = not tested or not shown; [ ] = remark or other dose. This is a sample that favours compounds with a hit; in the whole collection about 3% have one here. Unless noted, the call rests on the fitted dose curve; in most records, active means well fitted curve in the direction sought with a large enough effect; inconclusive means small, poorly fitted or top-dose-only effect, or another doubt; inactive means no such curve, though single readings can be large; an effect the other way counts as inactive or inconclusive. Potency means the concentration at half of the fitted maximal effect.

SMILES | Casp7 inh | 15-hLO inh | HEK293 cAMP cs | TSHR ag | 15-hLO-2 inh | Caspase-1 inhib
O=C(c1ccncc1)N1CCC2(CC1)CN(C(c1ccccc1)c1ccccc1)C2 | 1% | -2% | 10% | 16% | 3% | -3%
Cc1ccc(C)n1-n1c(C)nc2scc(-c3cccs3)c2c1=O | -4% | -13% | ? | ? | 3% | -4%
COc1cc(/C=C\C(=O)N2CCCCC2=O)cc(OC)c1OC | . | . | -9% | 1% | . | .
COc1ccccc1OCc1nc(C#N)c(N2CC(C)CC(C)C2)o1 (stereo not drawn) | -1% | -13% | 13µM* | ? | -6% | 1%
COc1ccc(-c2csc(N(CC3CCCO3)C(=O)c3cccs3)n2)cc1 (stereo not drawn) | -3% | 1% | 16µM* | ? | -3% | -4%
Cc1ccc(-n2nnc3c(=O)n(Cc4cc(C)ccc4C)cnc32)cc1 | 1% | 11% | 20µM* | ? | . | 2%
c1ccc(CC2=NCCN2)cc1 | 0% | 8% | ? | ? | -2% | 2%
O=C1C=C(NCc2ccc(Cl)c(Cl)c2)C2(CCCCC2)O1 | . | . | . | . | -28% | .
COc1ccccc1-c1noc(-c2ccccc2C(=O)Nc2ccccc2)n1 | -2% | 2% | 25µM* | ? | 0% | -1%
S=c1[nH]ncn1/N=C/c1ccccn1 | . | . | . | . | 0% | .
COc1cccc(-c2nccc(NCc3ccccc3)n2)c1 | -4% | 13µM* | ? | ? | -1% | -5%
O=c1cc(-c2ccccc2Cl)oc2c(NS(=O)(=O)c3cc(Cl)cc(Cl)c3O)ccc(O)c12 | . | . | . | . | 16µM* | .
O=C(COC(=O)c1cccc(Oc2ccccc2)c1)NCc1ccco1 | . | . | . | . | 5% | .
COc1ccc(-c2nnc(SCc3nnc(-c4ccc(Cl)cc4)o3)n2-c2ccccc2)cc1 | -2% | -15% | 16µM* | ? | -3% | -1%
COC(=O)C/C=C\[C@@H](C)[C@@H](/C=N\OCC[C@H]1C=C[C@H](OC(C)=O)[C@@H](COC(C)=O)O1)NS(=O)(=O)c1ccc(C)cc1 | -1%[11.5 µM] | 10%[11.4 µM] | 6%[11.4 µM] | -3%[11.4 µM] | . | 1%[11.5 µM]
CCC(C)NC(=O)CSc1nnc(-c2cc(-c3cccs3)nc3ccccc23)o1 (stereo not drawn) | . | . | . | . | -4% | .
CN(Cc1cccs1)c1ncnc2sccc12 | 0% | -19% | 16µM* | ? | -1% | -3%
CCc1c(C#N)c(SCc2c(C)noc2C)nc2c1C(=O)CC(C)(C)C2 | -1% | -21% | 13µM* | ? | . | -2%
COCCn1nnnc1C(c1ccccc1OC)N1CCN(c2ccccc2F)CC1 (stereo not drawn) | -1% | -16% | 7.9µM* | ? | -2% | 1%
FC(F)(F)c1cc(NC(=S)N2c3ccccc3-n3cccc3[C@H]2c2cccnc2)cc(C(F)(F)F)c1 | ? | -20%[11.4 µM] | 3%[11.4 µM] | 4%[11.4 µM] | -5%[11.4 µM] | ?
Cc1cc(C(=O)CSc2nnc(N)s2)c(C)n1CCc1ccc(Cl)cc1 | -7% | -27% | 25µM* | ? | -3% | -5%
COc1ccc(-c2noc(CSc3nc(-c4ccccc4)cc(=O)[nH]3)n2)cc1OC | -3% | -11% | 6% | 16µM* | ? | -1%
COC(=O)N1CCC[C@@]2(CCN(c3ccccn3)C2)C1 | -13% | 1% | ? | ? | -1% | -14%
O=C1c2ccccc2C(Nc2ccc(Cl)cn2)N1c1ccccn1 (stereo not drawn) | -1% | -5% | 16µM* | ? | . | -4%
COc1ccc(-c2noc(Cc3ccc(Cl)cc3)n2)cc1OC | -5% | -26% | 29% | 25µM* | . | -2%
SMILES | Casp7 inh | 15-hLO inh | HEK293 cAMP cs | TSHR ag | 15-hLO-2 inh | Caspase-1 inhib
CCN(C(=O)N(CC)c1ccccc1)c1ccccc1 | 0% | 5% | 16µM* | ? | -20% | 0%
N#CC1=C(N)SC2(CCCCC2)SC1c1ccccc1 (stereo not drawn) | -2% | 25µM* | 0% | 2% | ? | -3%
O=C1c2cccc(O)c2C(=O)c2c(O[C@@H]3O[C@H](CO)[C@@H](O)[C@H](O)[C@@H]3O)cccc21 | -3%[11.5 µM] | -3%[11.4 µM] | 7%[11.4 µM] | -3%[11.4 µM] | 10%[11.4 µM] | 1%[11.5 µM]
CC1CCN(C(c2ccccc2)c2nnnn2C(C)(C)C)CC1 (stereo not drawn) | 1% | 3% | 20µM* | ? | 9% | -1%
COC(=O)[C@H](Cc1ccccc1)NC(=O)[C@]1(C)C[C@H]1[C@H](NC(=O)OCc1ccccc1)c1ccccc1 | -4% | -12% | 5µM* | ? | 6% | 0%
O=C(Oc1ccnc2cc(Cl)ccc12)N1CCCCCC1 | 1% | -1% | ? | ? | 11% | -2%
Cc1ccc(NC(=O)CSc2nnc(-c3ccccc3Br)o2)cc1C | -1% | -9% | 15% | 20% | -16% | -1%
CCC(c1nnnn1CC1CCCO1)N(CCN1CCOCC1)Cc1cc2cc(C)ccc2[nH]c1=O (stereo not drawn) | -21% | 3.2µM* | 8% | 3% | 36% | ?
COC(=O)[C@@]1(Cc2ccccc2)[C@H]2c3cc(C(=O)N(C)C)n(Cc4ccc(S(C)(=O)=O)cc4)c3C[C@H]2CN1C(=O)c1ccccc1 | -6% | . | 16µM* | ? | 1% | 0%
COc1ccc2ccccc2c1C1CC(=O)N2CN(C3CCCCC3)CSC2=C1C#N (stereo not drawn) | -24% | ? | ? | ? | ? | -16%
COc1ccccc1NC(=O)CN1CCN(c2ccc(Cl)cc2)CC1 | -2% | -25% | 20µM* | ? | 0% | -4%
O=C(c1csc2c1CCCC2)n1cccn1 | -1% | -19% | 6% | 32µM* | . | 2%
Clc1ccccc1-c1ccc(CN2CCN(c3ccccc3)CC2)o1 | . | . | . | . | 33% | .
N#Cc1ccccc1-c1ccc2ncnc(NCCN3CCOCC3)c2c1 | -4% | 7% | -4% | 8% | -2% | -5%
C=CC1=C(C(=O)O)N2C(=O)C(NC(=O)/C(=N\O)c3csc(N)n3)C2SC1 (stereo not drawn) | -4% | -2% | . | . | 15% | 2%
O=C(c1ccco1)N1CCC2(CC1)CCN(c1ccccn1)CC2 | 0% | 1% | 11% | 13% | -2% | -4%
